Several values for one entry are separate records, joined by “and”; a condition that tells them apart may be missing. Equal values may be shown once. Results filed as inconclusive are left out. More than one record can exist for a structure, and the calls need not agree. Activity calls are given as the source filed them. The calls were made as follows: active = hit-call score of the fitted dose curve at least 0.9, where 1 is the maximum; inconclusive = response in the unintended direction; inactive = score below 0.9.

As usually defined, the AC50 is the concentration at which the activity in the assay is half-maximal.

This experiment deals with human Peroxisome Proliferator-activated Receptor alpha (PPARa), PPARA (gene 5465) (UniProt Q07869). The experiment is described as follows: ATG_PPARa_TRANS: Attagene TRANS-FACTORIAL HepG2 Assay for human Peroxisome Proliferator-activated Receptor alpha (PPARa) (AID 2283001).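 As to AC50: potency for gain of reporter signal over DMSO so agonist or activator.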 As to the method: ATG_TRANS is a cell-based, multiplexed-readout assay that uses HepG2, a human liver cell line, with measurements taken at 24 hours after chemical dosing in a 24-well plate.ATG_PPARa_TRANS is one of 30 assay component(s) measured or calculated from the ATG_TRANS assay. It is designed to make measurements of mRNA induction, a form of inducible reporter, as detected with fluorescence intensity signals by Reverse transcription polymerase chain reaction (RT-PCR) and Capillary electrophoresis technology.Data from the assay component ATG_PPARa_TRANS was analyzed into 1 assay endpoint. This assay endpoint, ATG_PPARa_TRANS, was analyzed in the positive analysis fitting direction relative to DMSO as the negative control and baseline of activity. Using a type of inducible reporter, measures of mRNA for gain-of-signal activity can be used to understand the reporter gene at the transcription factor-level as they relate to the gene PPARA. Furthermore, this assay endpoint can be referred to as a primary readout, because this assay has produced multiple assay endpoints where this one serves a reporter gene function. To generalize the intended target to other relatable targets, this assay endpoint is annotated to the nuclear receptor intended target family, where the subfamily is non-steroidal.
Chain of human Peroxisome Proliferator-activated Receptor alpha (PPARa), PPARA (gene 5465) (Q07869 whole entry, looked up): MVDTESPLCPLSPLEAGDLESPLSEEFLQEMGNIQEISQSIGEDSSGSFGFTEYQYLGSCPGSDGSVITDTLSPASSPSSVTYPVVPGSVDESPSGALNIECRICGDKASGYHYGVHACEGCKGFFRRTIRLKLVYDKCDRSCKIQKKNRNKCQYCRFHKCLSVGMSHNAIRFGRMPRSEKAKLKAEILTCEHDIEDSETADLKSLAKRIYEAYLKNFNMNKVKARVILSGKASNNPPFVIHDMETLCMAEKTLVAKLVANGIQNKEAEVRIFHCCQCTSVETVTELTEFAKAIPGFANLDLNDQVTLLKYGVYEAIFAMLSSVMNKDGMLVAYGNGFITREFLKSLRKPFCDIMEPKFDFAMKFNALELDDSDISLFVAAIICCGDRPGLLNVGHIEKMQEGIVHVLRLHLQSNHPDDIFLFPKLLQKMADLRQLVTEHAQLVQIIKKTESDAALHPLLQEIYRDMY
Human liver HepG2 cells are transiently transfected with multiple reporter transcription units (MRTUs) in 6-well plates using FuGene 6 reagent (Roche; 3 ml FuGene/1 mg DNA). The MRTU constructs are regulated by a cis-regulating element (promoter). […] A major difference between the CIS and TRANS system is that in CIS activities of endogenous TFs are measured, whereas the TRANS assay evaluates changes in activities of exogenous, chimeric NR-Gal4 proteins. […] At the end of 24 hour incubation, total RNA was isolated using TriZol reagent (Invitrogen). The isolated RNA is then reverse-transcribed using oligo(dT) primer and Mo-MLV reverse transcriptase (Invitrogen) with DNAse I (Ambion) treatment for 30 min. The one-tenth of the produced cDNA was amplified by PCR using Taq DNA polymerase (Invitrogen) and two reporter sequence-specific primers. The PCR products were fluorescently labeled by primer extension with 6-arboxyfluorescein (6-FAM) 5'-labeled reporter sequence-specific primer (2 min at 95 C, 20 s at 68 C and 10 min at 72 C) and these products were digested with 5U of HpaI (New England Biolabs) for 2h at 37 C. The fragments were purified using Qiaquick PCR columns (Qiagen), analyzed on an ABI 3130xL genetic analyzer (Applied Biosystems) with peak positions identified by using a set of X-rhodamine (ROX)-labeled MapMarker1000 molecular weight standards (BioVentures). The raw capillary electrophoresis data was processed using Attagraph software (Attagene).
For `COP(=S)(OC)Oc1ccc(SC)c(C)c1`, the compound was classed as inactive.

Consider `COC(=O)c1ccccc1CS(=O)(=O)NC(=O)Nc1nc(OC)cc(OC)n1`, for which the compound was classed as inactive. On the same count and under the same terms, to `O=S(=O)(O)C(F)(F)C(F)(F)C(F)(F)C(F)(F)C(F)(F)C(F)(F)C(F)(F)C(F)(F)F` belongs “inactive”; to `CNC(=O)/C=C(\C)OP(=O)(OC)OC`, “inactive”; to `CNC(=O)Oc1cccc(N=CN(C)C)c1`, “inactive”.

Take `CN1CSC(=S)N(C)C1`: the compound was classed as inactive. Still for that read-out and setting: to `N#Cc1c(Cl)c(Cl)c(Cl)c(C#N)c1Cl` belongs “inactive”; to `CCOCN(C(=O)CCl)c1c(C)cccc1CC`, “inactive”. `Oc1ccc(Cl)cc1Cc1ccccc1`: the AC50 was 53.5 µM (active) and the outcome was inactive. Take `N#CN`: the result was inactive. Same read-out and setting: to `ClC1C(Cl)C(Cl)C(Cl)C(Cl)C1Cl` (stereo not given) belongs “inactive”.

With `O=S1OCC2C(CO1)C1(Cl)C(Cl)=C(Cl)C2(Cl)C1(Cl)Cl` (stereo not given), the call was inactive.

Take `COc1nn(CSP(=S)(OC)OC)c(=O)s1`: the call was inactive. `COP(=S)(OC)Oc1ccc([N+](=O)[O-])cc1`: the compound was called inactive. For `CC(C)(C)C(O)C(Oc1ccc(Cl)cc1)n1cncn1` (stereo not given), the compound was classed as inactive. Regarding `CC(C)OC(=O)Nc1cccc(Cl)c1`, the outcome was inactive.

Regarding `O=C(O)COc1ccc(Cl)cc1Cl`, the compound was called inactive.

Turning to `O=C(O)C(F)(F)C(F)(F)C(F)(F)C(F)(F)C(F)(F)C(F)(F)C(F)(F)F`, the AC50 is 22.8 µM (active) [middle of 4 runs].

For `COC(=O)c1ccccc1S(=O)(=O)NC(=O)Nc1nc(C)nc(OC)n1`, the result was inactive. Same read-out and setting: for `CCOc1nc(NC)nc(NC(=O)NS(=O)(=O)c2ccccc2C(=O)OC)n1` the value was “inactive”; for `CCS(=O)(=O)c1cccnc1S(=O)(=O)NC(=O)Nc1nc(OC)cc(OC)n1`, “inactive”; for `OCCOc1ccccc1`, “inactive”. In the case of `Oc1cc(Cl)ccc1Oc1ccc(Cl)cc1Cl`, the AC50 was 17.5 µM (active) and 17.4 µM (active); the outcome was inactive.

Take `C#CCN1C(=O)COc2cc(F)c(N3C(=O)C4=C(CCCC4)C3=O)cc21`: the result was inactive. As to `CCN(CC)C(=O)SCc1ccc(Cl)cc1`, the compound was called inactive. As to `CCC(C)Nc1c([N+](=O)[O-])cc(C(C)(C)C)cc1[N+](=O)[O-]` (stereo not given), the outcome was inactive. The same measure, in the same setting: for `COc1cc(OC)nc(NC(=O)NS(=O)(=O)c2cc(NC=O)ccc2C(=O)N(C)C)n1` the value was “inactive”; for `CCCN(CCOc1c(Cl)cc(Cl)cc1Cl)C(=O)n1ccnc1`, “inactive”; for `CNC(=O)CSP(=S)(OC)OC`, “inactive”. On the same count and under the same terms, for `CNC(=O)Oc1ccccc1OC(C)C` the value was “inactive”; for `O=C(O)CCCOc1ccc(Cl)cc1Cl`, “inactive”.

Regarding `CCC(C)(C)C(=O)OC1=C(c2ccc(Cl)cc2Cl)C(=O)OC12CCCCC2`, the call was inactive.

Turning to `CC1(c2ccc(Oc3ccccc3)cc2)OC(=O)N(Nc2ccccc2)C1=O` (stereo not given), the call was inactive.

For the origin of these results see PubChem BioAssay (EPA / NIEHS).
